Measured values reported in PubChem BioAssay (NCI).
Compounds without any hit were thinned out: in the full panel of roughly 79,000, 15% have a hit. No stated cut-off is given here; in the data, active means growth inhibition above about 70%; inactive means the rest.

Assays:
[1] = NCI Yeast Anticancer Drug Screen. Data for the rad50 strain (AID 155);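 further: 0% = growth of vehicle-only cultures of the same strain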; conditions: S. cerevisiae rad50 strain growth inhibition; at 50.0 µM; stronger effect = higher value
Summary of the method: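 Vehicle-treated cultures provide the reference for the growth inhibition reported for compound-exposed, repair-deficient yeast.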

[2] = NCI Yeast Anticancer Drug Screen. Data for the mec2-1 strain (AID 157); conditions: S. cerevisiae mec2-1 strain, at 50.0 µM, stronger effect = higher value
Summary of the method: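 Strain: mec2-1 (DNA repair/cell cycle alteration). Compound exposure, then growth measured; inhibition expressed relative to vehicle.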

[3] = NCI Yeast Anticancer Drug Screen. Data for the sgs1 mgt1 strain (AID 161);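 further: 0% = growth of cultures given vehicle only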; conditions: S. cerevisiae sgs1 mgt1 strain, at 50.0 µM, stronger effect = higher value
Summary of the method: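 Test agents were incubated with a DNA-repair-mutant yeast strain. Growth was then read and compared against vehicle-treated controls.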

[4] = NCI Yeast Anticancer Drug Screen. Data for the cln2 rad14 strain (AID 165);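 further: 0% = growth equal to vehicle treated cultures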; conditions: S. cerevisiae cln2 rad14 strain, at 50.0 µM, stronger effect = higher value
Summary of the method: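 Compounds are applied to the cln2 rad14 yeast strain, and growth is then compared with that of vehicle-treated cultures to give inhibition.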

[5] = NCI Yeast Anticancer Drug Screen. Data for the bub3 strain (AID 167); conditions: S. cerevisiae bub3 mutant strain, at 50.0 µM, stronger effect = higher value
Summary of the method: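 Mutant yeast screening strain plus compound; vehicle-treated cultures serve as the 0% inhibition reference.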

[6] = NCI Yeast Anticancer Drug Screen. Data for the mlh1 rad18 strain (AID 175); conditions: S. cerevisiae mlh1 rad18 strain growth inhibition; at 50.0 µM; stronger effect = higher value
Summary of the method: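 Read-out is yeast growth inhibition, calculated against vehicle-only controls. The compound was applied to a strain engineered with DNA damage repair alterations.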

Measured: growth inhibition

O=S(=O)(c1ccc(NC(=S)NCc2ccco2)cc1)N1CCCCC1
inactive: [1] 46% | [2] 5.6% | [3] 42.1% | [4] 38.3% | [5] 28.9% | [6] 25.6%

O=C1Cc2c([nH]c3c(Cl)cccc23)-c2ccccc2N1
inactive: [1] -4.65% | [2] 14.6% | [3] -19.2% | [4] 21.8% | [5] 4.5% | [6] -23.4%

O=C(NC(Cc1ccc(O)cc1)C(=O)O)C(=O)c1c[nH]c2ccc([N+](=O)[O-])cc12 (configuration not stated)
inactive: [1] 3.45% | [2] 1.45% | [3] -23.1% | [4] 0.45% | [5] 2.8% | [6] 26.9%

COc1cc(C2SC(N)=Nc3c2c(C)nn3C(=O)c2ccccc2O)ccc1O (configuration not stated)
inactive: [1] -4.9% | [2] 24.1% | [3] 22.5% | [4] -1.35% | [5] 40.4% | [6] 16%

CC(=O)Nc1ccc(C(=O)NN2C(=O)C(Cl)C2c2ccc([N+](=O)[O-])cc2)cc1 (configuration not stated)
inactive: [1] -0.05% | [2] 19.6% | [3] -2.05% | [4] 1.45% | [5] -24.4% | [6] 8.3%

O=C(OCOC(=O)c1ccccc1)c1ccccc1
inactive: [1] -23.1% | [2] -5.95% | [3] -8.6% | [4] -18.5% | [5] -4.7% | [6] -6.55%

O=C(Nc1ccccc1)SC1CCCCC1
inactive: [1] -4.6% | [2] 4.95% | [3] -8.7% | [4] -21.1% | [5] 3.8% | [6] -1.9%

CC1OC(c2ccccc2)=CC(OCc2ccccc2)[C@H]1OCc1ccccc1 (some centres not stated)
inactive: [1] -18.9% | [2] -23.6% | [3] -19% | [4] -50.8% | [5] -33% | [6] 2.95%

CCOC(=O)C(Cl)(NC(=O)NC(Cl)(C(=O)OCC)C(F)(F)F)C(F)(F)F (configuration not stated)
inactive: [1] 3.8% | [2] 23.8% | [3] -0.85% | [4] -1.75% | [5] 3.2% | [6] 6.65%

[O-]c1c[n+](CC[n+]2cc([O-])on2)no1
inactive: [1] 13.7% | [2] -8.45% | [3] -13.2% | [4] 40.5% | [5] -19.6% | [6] -14.7%

CC1C=C(Br)C(=O)C(n2cnc3c(=O)n(C)c(=O)n(C)c32)O1 (configuration not stated)
inactive: [1] 24.1% | [2] 13.5% | [3] 18.8% | [4] 8% | [5] 10.9% | [6] 34%

COC1C(/C=C/C(C)=O)OC2OC(C)(C)OC21 (configuration not stated)
inactive: [1] 1.7% | [2] 1.35% | [3] 3.85% | [4] -9.45% | [5] 2.3% | [6] -1.55%

O=C(Oc1cccc2ccccc12)c1cccnc1
inactive: [1] -1.45% | [2] -2% | [3] 6.4% | [4] -38% | [5] 19.7% | [6] 31.3%

COc1ccccc1C(O)(c1ccccc1OC)C1(O)CCCCC1
inactive: [1] -10.2% | [2] -2% | [3] -5% | [4] 13.8% | [5] -0.1% | [6] 1.15%

O=C(NO)C(=O)NO
inactive: [1] -0.65% | [2] -2.95% | [3] -1.9% | [4] -19.4% | [5] -20% | [6] -16.8%

N=C(N)SCc1cccc(Cl)c1
inactive: [1] -20% | [2] -14% | [3] -4.55% | [4] -82.1% | [5] -9.45% | [6] -22.6%

CCCOC(=O)C(OC(=O)c1ccccc1)C(OC(=O)c1ccccc1)C(=O)OCCC (configuration not stated)
inactive: [1] -0.65% | [2] 0.1% | [3] -8% | [4] -10.9% | [5] 5.05% | [6] -3.7%

Clc1ccc(-c2c3nc(c(-c4ccc(Cl)cc4)c4ccc([nH]4)c(-c4ccc(Cl)cc4)c4nc(c(-c5ccc(Cl)cc5)c5ccc2[nH]5)C=C4)C=C3)cc1
inactive: [1] -30.6% | [2] -17.9% | [3] -12.4% | [4] 15.8% | [5] -14.3% | [6] -18.9%

SC1CCCN(Cc2ccccc2)C1 (configuration not stated)
inactive: [1] 24.9% | [2] 4.9% | [3] 2.15% | [4] 33.8% | [5] 8.9% | [6] 17.6%

CC(C)(N=NC(C)(C)C(=O)NCCO)C(=O)NCCO
inactive: [1] -6.15% | [2] -6.65% | [3] 0.85% | [4] 19.7% | [5] 2% | [6] -0.65%

Nc1nc(N)c(N=Nc2ccc(Cl)cc2Cl)c(=O)[nH]1
inactive: [1] 18.6% | [2] -2.6% | [3] -6.45% | [4] 15.6% | [5] 14.8% | [6] 2.75%

Cc1nc2ccc(-c3ccccc3)cc2nc1C
inactive: [1] -9.25% | [2] 5.7% | [3] -20.9% | [4] 4.45% | [5] -5.05% | [6] 3.7%

CCCC(=O)NC(NC1CCCCC1)(C(=O)OCC)C(F)(F)F (configuration not stated)
inactive: [1] -17.3% | [2] -0.15% | [3] -15.6% | [4] 18.4% | [5] -7.25% | [6] -45.1%

CC1(c2ccccc2)CCC(=O)NC1 (configuration not stated)
inactive: [1] -0.15% | [2] -37.5% | [3] -2.1% | [4] 8.45% | [5] -7.25% | [6] 11.6%

O=C(O)CCc1cccc2c(=O)cc(-c3ccccc3)oc12
inactive: [1] -10.3% | [2] -1.7% | [3] 0.8% | [4] 30.9% | [5] 8.35% | [6] 3.35%

CCN(CC)C(=O)c1ccccc1
inactive: [1] 7.75% | [2] 8.6% | [3] -10.3% | [4] -2.65% | [5] -24.6% | [6] 10.3%

Cc1cc(O)c(/C=N/C(=S)Nc2ccccc2)c(=O)o1
inactive: [1] -20.4% | [2] -48.8% | [3] -24.1% | [4] -8.65% | [5] -48.2% | [6] -39%

O=C1CCC2(CC1)SCCCS2
inactive: [1] -0.6% | [2] -21.5% | [3] -16.1% | [4] 20.9% | [5] -7.3% | [6] -17.1%

O=[N+]([O-])c1ccc(C=Nc2ccc3c(c2)Cc2ccccc2-3)cc1
inactive: [1] -7.7% | [2] -16.8% | [3] 9.9% | [4] -20.1% | [5] -16.4% | [6] 1.25%

O=C(O)CC(CC(=O)O)c1ccc(F)cc1
inactive: [1] -2% | [2] 0.95% | [3] -10.2% | [4] -2.35% | [5] 2.05% | [6] -8.5%

CC1C[P+](c2ccccc2)(c2ccccc2)Cc2ccccc21 (configuration not stated)
inactive: [1] 3.4% | [2] 9.75% | [3] -8.25% | [4] -13.4% | [5] -1.85% | [6] 4.6%

ClSC(c1ccccc1)(c1ccccc1)c1ccccc1
inactive: [1] 20.2% | [2] 8.9% | [3] 57.6% | [4] 10.6% | [5] -30.9% | [6] 33.4%

CN(C)C(=O)NNC(=O)N(C)C
inactive: [1] 1.75% | [2] 20.5% | [3] 12.8% | [4] -22.5% | [5] 6.85% | [6] -0.7%

CN1CCCN(C)CCCN(C)CCCN(C)CCC1
inactive: [1] -19.8% | [2] -2.45% | [3] 7.6% | [4] -4.65% | [5] -24.6% | [6] 11.8%

CCOC(=O)/C=C/c1ccc([N+](=O)[O-])cc1
inactive: [1] 23.6% | [2] 26.6% | [3] 9.15% | [4] 2.55% | [5] -1.9% | [6] -0.05%

CC(C)(C)NC(=O)NCc1ccccc1Cl
inactive: [1] 2.9% | [2] -8.1% | [3] -2.7% | [4] -52.5% | [5] -0.75% | [6] -8.35%

Cc1ccc2nc(N(C)C)nc(N)c2c1
inactive: [1] -7.95% | [2] 2.05% | [3] -5.45% | [4] -7.85% | [5] -8.3% | [6] -6.2%
